This is part of a sample that, as a whole, favours compounds with a hit. Of some 83,000 tested, about 20% had one in any assay.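 Interpretation: 100, growth as untreated; towards 0, rising growth inhibition; 0, no net growth; 0 to -100, cell death. Compounds scoring below 10 were considered active.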 Values without a mark were called inactive. The source made the active and inactive calls.
Legend:
Assay in all cases: NCI-60 one-dose screen, 48 h (100 = growth as untreated, 0 = no growth, -100 = all killed)
Details in all cases: 10 µM unless noted
HCT-15 colon = test system: HCT-15 colon
HT29 colon = test system: HT29 colon
SNB-75 CNS = test system: SNB-75 CNS
SNB-19 CNS = test system: SNB-19 CNS
U251 CNS = test system: U251 CNS
PC-3 prostate = test system: PC-3 prostate
SK-MEL-5 melanoma = test system: SK-MEL-5 melanoma
UACC-62 melanoma = test system: UACC-62 melanoma
SK-MEL-28 melanoma = test system: SK-MEL-28 melanoma
SK-MEL-2 melanoma = test system: SK-MEL-2 melanoma
EKVX NSCLC = test system: EKVX NSCLC
SN12C renal = test system: SN12C renal
UO-31 renal = test system: UO-31 renal
TK-10 renal = test system: TK-10 renal
ACHN renal = test system: ACHN renal
CAKI-1 renal = test system: CAKI-1 renal
A498 renal = test system: A498 renal
CCRF-CEM leukemia = test system: CCRF-CEM leukemia
MOLT-4 leukemia = test system: MOLT-4 leukemia

Row | Compound | growth (HCT-15 colon) | growth (HT29 colon) | growth (SNB-75 CNS) | growth (SNB-19 CNS) | growth (U251 CNS) | growth (PC-3 prostate) | growth (SK-MEL-5 melanoma) | growth (UACC-62 melanoma) | growth (SK-MEL-28 melanoma) | growth (SK-MEL-2 melanoma) | growth (EKVX NSCLC) | growth (SN12C renal) | growth (UO-31 renal) | growth (TK-10 renal) | growth (ACHN renal) | growth (CAKI-1 renal) | growth (A498 renal) | growth (CCRF-CEM leukemia) | growth (MOLT-4 leukemia)
1 | O=C(N=Nc1c(O)[nH]c2ccc([N+](=O)[O-])cc12)c1ccc2nc(-c3ccccc3)[nH]c2c1 | 105% | 110% | 95.7% | 43.6% | 34.8% | 53.3% | 97.7% | 75.5% | 60.8% | 77% | 97.5% | 49.5% | 84.4% | 140% | 101% | 91.7% | 122% | 32.7% | 43.3%
2 | Cc1cc2nc3c4ccccc4n(CCCN(C)C)c3nc2cc1C | -10.1% (active) | -3.59% (active) | -97.8% (active) | -8.61% (active) | 1.33% (active) | -32% (active) | -94.4% (active) | -90.4% (active) | -71.1% (active) | -90.1% (active) | -41.8% (active) | -27.6% (active) | 2.63% (active) | 8.05% (active) | 4.95% (active) | 3.24% (active) | -39.6% (active) | 0.177% (active) | 2.75% (active)
3 | Cc1c(C(=O)NNC(=O)Nc2ccc(Cl)cc2)nnn1-c1ccc(Br)cc1 | 97% | 97.2% | 90.2% | 91.4% | 104% | 103% | 99.4% | 88.7% | 96.5% | 109% | 88% | 103% | 75.7% | 96.1% | 99.7% | 83.9% | 99.8% | 89% | 83.5%
4 | C[C@H](Nc1nc(NCCc2ccccc2)nc2ccccc12)c1ccccc1 | -91.2% (active) | -90.6% (active) | -44.6% (active) | -75% (active) | -77.7% (active) | -54.5% (active) | -100% (active) | -95% (active) | -98.5% (active) | -92% (active) | -86.2% (active) | -94.6% (active) | -95.9% (active) | -93.6% (active) | -97.2% (active) | -85.9% (active) | -69.5% (active) | -16.3% (active) | -60.3% (active)
5 | COc1ccc(NC(=O)[C@H](CO)NC(=O)OC(C)(C)C)cc1C(=O)Nc1cccc(C2CC(=O)c3c(cc(OC)c(OC)c3OC)O2)c1 (some centres undefined) | 33% | 49.4% | 51.4% | 69.2% | 61.9% | 49.8% | 27.9% | 49.1% | 71.4% | 53.1% | 81.2% | 49% | 40.4% | 103% | 56.2% | 38.6% | 105% | 23.3% | 16.2%
6 | C=C1CC[C@@H]2[C@]3(C)COC(c4cn(-c5ccccc5)nc4-c4cccc([N+](=O)[O-])c4)O[C@@H]3CC[C@@]2(C)[C@@H]1C/C=C1/C(=O)OC[C@H]1O (some centres undefined) | -74.2% (active) | -59.7% (active) | 109% | 23.5% | -73.9% (active) | 16.5% | -99.6% (active) | -71.7% (active) | -47.9% (active) | -45.2% (active) | -0.625% (active) | 3.71% (active) | 12.2% | 36.9% | -74.5% (active) | 38.7% | 105% | -1.81% (active) | -3.81% (active)
7 | Cc1ccc2c(N)c(C(=O)Nc3ccc(-c4ccccc4)cc3)sc2n1 | 58.7% | 84.3% | 53.8% | 63.5% | 85.2% | 68.5% | 20.3% | 72.2% | 85.1% | 58.9% | 22.7% | 65.1% | 56.1% | 75.3% | 60.1% | 59.4% | 114% | 55.4% | 50.9%
8 | COCOc1cc2oc(C(=O)N[C@@H](Cc3ccccc3)C(O)C(=O)NCc3ccccc3)c(C)c(=O)c2cc1OCOC (some centres undefined) | 94.4% | 77.5% | 21.7% | 47.3% | 41.3% | 101% | 49.9% | 63.6% | 70.9% | 79.7% | 107% | 51.9% | 87.1% | 63.2% | 66.9% | 84.7% | -35.2% (active) | 104% | 97.3%
9 | Cn1cc(-c2nc(N)nnc2-c2c[nH]c3ccc(F)cc23)c2cccnc21 | 51.8% | 44.5% | 7.07% (active) | 39% | 35.7% | 51.2% | 35.3% | 29.8% | 75.1% | 85.6% | 62.3% | 49.3% | 14.8% | 44.6% | 14.9% | 12.6% | 36.8% | 27.5% | 18.2%
10 | CSc1ccc(NC(=O)c2ccc3nn(/C(C#N)=C/c4ccccn4)nc3c2)cc1 | -72.1% (active) | -86.1% (active) | 35.1% | -75.7% (active) | -79.9% (active) | -73.7% (active) | -92.8% (active) | -96.3% (active) | -98.4% (active) | -89.9% (active) | -99% (active) | -65.7% (active) | -99% (active) | -94.7% (active) | -95.3% (active) | -90.9% (active) | -33.9% (active) | -47.8% (active) | -20.4% (active)
11 | OCNc1ccc(-n2cnc3cc(-c4ccc(O)cc4)ccc32)cc1C(F)(F)F | 15.5% | 21.2% | 17.6% | 35.2% | 16.8% | 45.6% | 3.27% (active) | 33.5% | 27.5% | 21.7% | 34.7% | 19.7% | 13.1% | 46.6% | 12.2% | 33.5% | 74.9% | 31.9% | 15%
12 | O=C(COc1ccc(NC(=O)Nc2ccc(Cl)c(Cl)c2)cc1)N=Nc1c(O)[nH]c2ccc(Br)cc12 | 27% | -46.2% (active) | 7.51% (active) | -5.58% (active) | -84.7% (active) | -16.6% (active) | -89% (active) | -35.5% (active) | -77% (active) | -71.6% (active) | 4.88% (active) | -20.9% (active) | 51.1% | -0.92% (active) | 12.5% | 0.251% (active) | -54.9% (active) | 9.52% (active) | -3.16% (active)
13 | COCOc1ccc2c(=O)c(C)c(C(=O)N[C@@H](Cc3ccccc3)C(O)C(=O)NCCc3ccc(OC)cc3)oc2c1 (some centres undefined) | 102% | 113% | 125% | 96% | 106% | 110% | 99.4% | 102% | 124% | 118% | 111% | 95.2% | -20.1% (active) | 116% | 114% | 101% | 136% | 105% | 94.8%
14 | NS(=O)(=O)c1ccc(N=Nc2c(O)n(CC(=O)Nc3ccccc3)c3ccccc23)cc1 | 16% | 2.37% (active) | 42.2% | 20.2% | -15.1% (active) | 20.8% | 24.6% | 22.1% | -2.1% (active) | 42.7% | 38.4% | 52.7% | 31.1% | 84% | 11% | 7.36% (active) | 60% | 50.2% | 7.09% (active)
15 | Cc1cc(C)cc(C(=O)Nc2cccc(-c3cn(-c4ccc(S(N)(=O)=O)cc4)nn3)c2)c1 | 79% | 80.4% | -7.62% (active) | -27.9% (active) | 10.9% | 83% | 24.4% | 12.2% | 62.4% | 12.8% | 55.7% | 32.6% | 68.2% | -9.72% (active) | 22.5% | 59.7% | -13.4% (active) | 30.4% | 25.3%
16 | CCOC(=O)C1=C(N)N(c2ccccc2)C2=C(C(=O)CC(C)(C)C2)C1c1ccc(Cl)cc1Cl (centres undefined) | 14% | 35% | 41.2% | 28.1% | 27.6% | 9.99% (active) | -1.66% (active) | 27.2% | 51.3% | -12.3% (active) | 18.8% | 20.6% | 16.8% | 36.6% | 17.1% | 23.1% | 46.8% | 19.3% | 7.23% (active)

From PubChem BioAssay (NCI)
